Reference: publication PMC7862700, “An all-to-all approach to the identification of sequence-specific readers for epigenetic DNA modifications on cytosine”

Key:
Assay in all cases: DAPPL (digital affinity profiling via proximity ligation, sequencing); 10 mM Tris-HCl pH 7.5, 50 mM NaCl, 1 mM DTT, 4% glycerol, room temperature, 30 min; GST-TFs on glutathione beads, 16-mer random dsDNA library, 0.1% formaldehyde crosslink after washing; high values mean tight binding
FLI1 = biological target: T1, FLI1 (Homo sapiens, UniProt Q01543 1-452); conditions: protein: recombinant; tags: N-terminal GST; dsDNA, one strand shown
T1 sequence: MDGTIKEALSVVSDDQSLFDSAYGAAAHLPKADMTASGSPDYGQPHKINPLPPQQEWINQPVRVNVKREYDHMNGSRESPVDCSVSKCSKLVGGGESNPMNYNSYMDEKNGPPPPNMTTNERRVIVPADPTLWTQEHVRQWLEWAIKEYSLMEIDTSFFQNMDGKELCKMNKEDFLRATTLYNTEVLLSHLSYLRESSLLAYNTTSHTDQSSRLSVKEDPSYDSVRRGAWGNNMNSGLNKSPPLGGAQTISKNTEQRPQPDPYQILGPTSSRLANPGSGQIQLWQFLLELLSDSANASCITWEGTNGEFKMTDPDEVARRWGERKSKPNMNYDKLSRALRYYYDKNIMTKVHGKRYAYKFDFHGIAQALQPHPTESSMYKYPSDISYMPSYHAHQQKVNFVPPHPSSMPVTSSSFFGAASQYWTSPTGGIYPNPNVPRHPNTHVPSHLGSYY
How it was run: (§1)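 The binding signal reported is, for every hexamer, its read frequency for a factor over its read frequency for the tag-only sample. Reads came from pools of yeast-expressed, GST-fused human transcription factors on glutathione beads, barcoded with DNA and mixed with that sample, which were incubated with 200 nmole of a random double-stranded 16-mer DNA library in Tris/NaCl/DTT/glycerol buffer at room temperature for 30 min. After washing, the pools were crosslinked with 0.1% formaldehyde, proximity-ligated with BsaI/T4 ligase for 1 h at 37 °C, PCR-amplified and sequenced on an Illumina NextSeq500.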

ELK1 = biological target: T2, ELK1 (Homo sapiens, UniProt P19419 1-428); conditions: protein: recombinant; tags: N-terminal GST; dsDNA, one strand shown
T2 sequence: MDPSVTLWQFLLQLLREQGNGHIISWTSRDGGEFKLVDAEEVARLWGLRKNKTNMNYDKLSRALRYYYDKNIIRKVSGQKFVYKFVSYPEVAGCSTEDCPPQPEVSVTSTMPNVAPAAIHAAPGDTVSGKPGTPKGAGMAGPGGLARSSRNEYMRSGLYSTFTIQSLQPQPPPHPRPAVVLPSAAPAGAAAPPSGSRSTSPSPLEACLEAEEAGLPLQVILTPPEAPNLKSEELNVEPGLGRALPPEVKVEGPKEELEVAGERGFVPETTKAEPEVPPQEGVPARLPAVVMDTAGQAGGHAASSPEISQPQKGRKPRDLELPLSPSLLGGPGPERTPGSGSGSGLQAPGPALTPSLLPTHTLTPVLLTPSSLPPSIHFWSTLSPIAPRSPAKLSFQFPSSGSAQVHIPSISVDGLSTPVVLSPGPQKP
How it was run: as §1

GABPA = biological target: T3, GABPA (Homo sapiens, UniProt Q06546 1-454); conditions: protein: recombinant; tags: N-terminal GST; dsDNA, one strand shown
T3 sequence: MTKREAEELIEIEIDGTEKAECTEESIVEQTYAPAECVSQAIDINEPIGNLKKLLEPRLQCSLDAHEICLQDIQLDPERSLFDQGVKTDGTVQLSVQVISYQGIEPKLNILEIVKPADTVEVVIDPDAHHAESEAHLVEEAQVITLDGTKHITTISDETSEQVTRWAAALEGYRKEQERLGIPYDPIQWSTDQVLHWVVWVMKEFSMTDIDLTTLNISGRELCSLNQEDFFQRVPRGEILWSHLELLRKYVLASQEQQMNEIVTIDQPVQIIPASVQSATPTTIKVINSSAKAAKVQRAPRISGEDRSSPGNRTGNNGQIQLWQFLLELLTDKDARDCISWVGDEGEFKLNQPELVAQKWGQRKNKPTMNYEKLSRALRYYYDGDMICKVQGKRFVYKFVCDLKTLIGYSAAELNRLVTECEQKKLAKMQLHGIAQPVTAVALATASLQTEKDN
How it was run: as §1

ERG = biological target: T4, ERG (Homo sapiens, UniProt P11308 1-479); conditions: protein: recombinant; tags: N-terminal GST; dsDNA, one strand shown
T4 sequence: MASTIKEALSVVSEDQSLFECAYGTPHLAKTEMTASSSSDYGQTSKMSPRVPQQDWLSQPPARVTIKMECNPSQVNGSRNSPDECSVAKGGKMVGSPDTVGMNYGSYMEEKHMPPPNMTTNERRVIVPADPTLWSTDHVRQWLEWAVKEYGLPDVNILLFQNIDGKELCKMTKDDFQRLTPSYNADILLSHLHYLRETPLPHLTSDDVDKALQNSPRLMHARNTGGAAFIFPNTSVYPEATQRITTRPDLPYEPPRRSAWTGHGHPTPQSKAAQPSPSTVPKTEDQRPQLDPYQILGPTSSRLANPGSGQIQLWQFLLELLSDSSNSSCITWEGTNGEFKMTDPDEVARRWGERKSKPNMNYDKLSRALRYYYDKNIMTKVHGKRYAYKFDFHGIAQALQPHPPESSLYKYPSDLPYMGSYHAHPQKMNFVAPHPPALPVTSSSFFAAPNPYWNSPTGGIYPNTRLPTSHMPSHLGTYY
How it was run: as §1

ELF1 = ELF1 (Homo sapiens, UniProt P32519 1-619); conditions: protein: recombinant; tags: N-terminal GST; dsDNA, one strand shown
ELF1, sequence (P32519 whole entry): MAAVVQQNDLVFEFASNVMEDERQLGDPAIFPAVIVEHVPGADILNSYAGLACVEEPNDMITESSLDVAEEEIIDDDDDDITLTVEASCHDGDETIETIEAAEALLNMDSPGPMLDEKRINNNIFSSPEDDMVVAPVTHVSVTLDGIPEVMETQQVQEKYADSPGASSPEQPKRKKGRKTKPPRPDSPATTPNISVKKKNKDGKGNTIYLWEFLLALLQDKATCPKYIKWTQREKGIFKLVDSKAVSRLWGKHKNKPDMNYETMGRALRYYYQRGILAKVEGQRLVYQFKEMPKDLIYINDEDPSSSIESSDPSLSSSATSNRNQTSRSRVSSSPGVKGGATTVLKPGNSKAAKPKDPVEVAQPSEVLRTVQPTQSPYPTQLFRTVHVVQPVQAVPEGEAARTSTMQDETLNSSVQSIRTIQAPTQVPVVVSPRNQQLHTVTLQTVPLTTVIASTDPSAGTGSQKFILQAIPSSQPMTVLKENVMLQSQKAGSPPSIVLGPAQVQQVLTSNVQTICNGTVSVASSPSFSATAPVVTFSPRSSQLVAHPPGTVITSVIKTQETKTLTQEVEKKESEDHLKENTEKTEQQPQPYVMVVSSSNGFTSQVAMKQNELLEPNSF
How it was run: as §1

EHF = biological target: T5, EHF (Homo sapiens, UniProt Q9NZC4 1-300); conditions: protein: recombinant; tags: N-terminal GST; dsDNA, one strand shown
T5 sequence: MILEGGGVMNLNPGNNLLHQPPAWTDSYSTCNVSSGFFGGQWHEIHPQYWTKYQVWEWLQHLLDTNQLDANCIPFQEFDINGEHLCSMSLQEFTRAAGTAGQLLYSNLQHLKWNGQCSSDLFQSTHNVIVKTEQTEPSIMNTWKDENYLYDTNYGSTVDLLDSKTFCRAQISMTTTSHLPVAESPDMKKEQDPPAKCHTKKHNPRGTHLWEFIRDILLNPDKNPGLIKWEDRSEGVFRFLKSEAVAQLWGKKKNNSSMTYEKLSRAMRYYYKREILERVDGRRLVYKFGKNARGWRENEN
How it was run: as §1

SPI1 = SPI1 (Homo sapiens, UniProt P17947 1-270); conditions: protein: recombinant; tags: N-terminal GST; dsDNA, one strand shown
How it was run: as §1

SPIB = SPIB (Homo sapiens, UniProt Q01892 1-262); conditions: protein: recombinant; tags: N-terminal GST; dsDNA, one strand shown
SPIB, sequence (Q01892 whole entry): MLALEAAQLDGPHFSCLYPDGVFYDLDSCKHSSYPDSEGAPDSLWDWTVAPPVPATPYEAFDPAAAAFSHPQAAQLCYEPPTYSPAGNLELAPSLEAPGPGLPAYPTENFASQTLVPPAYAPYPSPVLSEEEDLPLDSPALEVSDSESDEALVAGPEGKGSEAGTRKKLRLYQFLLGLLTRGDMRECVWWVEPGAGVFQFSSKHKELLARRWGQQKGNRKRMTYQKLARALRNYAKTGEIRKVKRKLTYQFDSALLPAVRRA
How it was run: as §1

ELK3 = biological target: T6, ELK3 (Homo sapiens, UniProt P41970 1-407); conditions: protein: recombinant; tags: N-terminal GST; dsDNA, one strand shown
T6 sequence: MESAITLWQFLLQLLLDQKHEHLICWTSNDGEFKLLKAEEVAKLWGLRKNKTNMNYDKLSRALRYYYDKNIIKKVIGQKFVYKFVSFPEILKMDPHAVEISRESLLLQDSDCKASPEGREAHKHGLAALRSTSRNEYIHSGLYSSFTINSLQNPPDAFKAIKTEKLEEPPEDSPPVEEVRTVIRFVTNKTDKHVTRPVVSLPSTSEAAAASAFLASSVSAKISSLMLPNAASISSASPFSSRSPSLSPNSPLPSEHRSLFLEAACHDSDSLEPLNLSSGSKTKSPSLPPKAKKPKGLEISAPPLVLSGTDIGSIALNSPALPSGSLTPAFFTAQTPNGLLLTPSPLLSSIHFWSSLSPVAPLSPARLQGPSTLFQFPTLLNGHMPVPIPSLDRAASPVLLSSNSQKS
How it was run: as §1

FEV = biological target: T7, FEV (Homo sapiens, UniProt Q99581 1-238); conditions: protein: recombinant; tags: N-terminal GST; dsDNA, one strand shown
T7 sequence: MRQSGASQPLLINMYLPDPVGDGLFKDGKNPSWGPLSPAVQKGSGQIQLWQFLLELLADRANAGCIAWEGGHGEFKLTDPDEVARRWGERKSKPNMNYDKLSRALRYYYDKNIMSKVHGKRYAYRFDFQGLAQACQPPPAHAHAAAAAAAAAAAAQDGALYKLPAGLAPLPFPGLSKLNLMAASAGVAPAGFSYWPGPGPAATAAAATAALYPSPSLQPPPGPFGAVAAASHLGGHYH
How it was run: as §1

ETV5 = ETV5 (Homo sapiens, UniProt P41161 1-510); conditions: protein: recombinant; tags: N-terminal GST; dsDNA, one strand shown
ETV5, sequence (P41161 whole entry): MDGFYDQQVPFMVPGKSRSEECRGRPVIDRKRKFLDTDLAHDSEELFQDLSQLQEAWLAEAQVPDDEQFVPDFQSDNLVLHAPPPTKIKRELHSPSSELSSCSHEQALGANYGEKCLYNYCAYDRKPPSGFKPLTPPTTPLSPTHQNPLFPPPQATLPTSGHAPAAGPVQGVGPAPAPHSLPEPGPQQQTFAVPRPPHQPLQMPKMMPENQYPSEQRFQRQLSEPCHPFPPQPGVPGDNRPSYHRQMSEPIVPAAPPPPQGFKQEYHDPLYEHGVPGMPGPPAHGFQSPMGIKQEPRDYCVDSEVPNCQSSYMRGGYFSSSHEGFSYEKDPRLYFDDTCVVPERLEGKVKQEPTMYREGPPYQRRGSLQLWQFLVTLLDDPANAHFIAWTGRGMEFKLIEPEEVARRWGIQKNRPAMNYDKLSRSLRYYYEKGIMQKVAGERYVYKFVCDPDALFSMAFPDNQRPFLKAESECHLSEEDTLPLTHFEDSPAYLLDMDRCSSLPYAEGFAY
How it was run: as §1

HSF1 = HSF1 (Homo sapiens, UniProt Q00613 1-529); conditions: protein: recombinant; tags: N-terminal GST; chain copies: 3; dsDNA, one strand shown
HSF1, sequence (Q00613 whole entry): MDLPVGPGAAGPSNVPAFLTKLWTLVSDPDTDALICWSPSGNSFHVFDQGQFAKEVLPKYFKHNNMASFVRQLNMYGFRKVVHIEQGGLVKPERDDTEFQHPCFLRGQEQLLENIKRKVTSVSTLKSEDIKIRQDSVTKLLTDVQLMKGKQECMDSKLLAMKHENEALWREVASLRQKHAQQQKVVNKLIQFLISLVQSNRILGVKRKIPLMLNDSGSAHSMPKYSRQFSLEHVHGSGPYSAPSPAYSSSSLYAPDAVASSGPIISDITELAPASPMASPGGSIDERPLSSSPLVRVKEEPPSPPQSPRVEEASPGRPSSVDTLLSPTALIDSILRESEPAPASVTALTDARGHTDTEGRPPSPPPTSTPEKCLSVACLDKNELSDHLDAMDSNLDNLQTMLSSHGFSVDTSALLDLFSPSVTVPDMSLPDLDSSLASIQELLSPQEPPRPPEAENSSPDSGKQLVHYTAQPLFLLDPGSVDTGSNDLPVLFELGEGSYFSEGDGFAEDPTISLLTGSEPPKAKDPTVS
How it was run: as §1

ELF4 = ELF4 (Homo sapiens, UniProt Q99607 1-663); conditions: protein: recombinant; tags: N-terminal GST; dsDNA, one strand shown
ELF4, sequence (Q99607 whole entry): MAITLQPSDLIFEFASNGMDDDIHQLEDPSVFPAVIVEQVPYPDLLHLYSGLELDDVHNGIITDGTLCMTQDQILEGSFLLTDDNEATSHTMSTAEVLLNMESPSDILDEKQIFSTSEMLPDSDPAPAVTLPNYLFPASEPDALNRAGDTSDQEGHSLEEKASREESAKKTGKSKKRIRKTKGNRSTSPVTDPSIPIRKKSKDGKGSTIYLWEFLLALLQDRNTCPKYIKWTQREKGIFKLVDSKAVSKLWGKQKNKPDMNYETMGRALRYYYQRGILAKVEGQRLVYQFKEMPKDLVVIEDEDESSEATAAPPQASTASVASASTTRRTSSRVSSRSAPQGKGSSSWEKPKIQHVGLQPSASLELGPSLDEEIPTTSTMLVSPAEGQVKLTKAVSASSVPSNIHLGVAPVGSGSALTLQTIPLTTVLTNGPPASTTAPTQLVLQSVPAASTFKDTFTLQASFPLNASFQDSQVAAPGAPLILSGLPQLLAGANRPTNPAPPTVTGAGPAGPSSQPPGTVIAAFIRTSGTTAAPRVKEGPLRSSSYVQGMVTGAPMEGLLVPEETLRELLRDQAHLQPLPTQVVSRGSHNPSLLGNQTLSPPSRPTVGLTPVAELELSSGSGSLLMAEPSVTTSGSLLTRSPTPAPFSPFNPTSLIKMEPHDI
How it was run: as §1

ELK4 = biological target: T8, ELK4 (Homo sapiens, UniProt P28324-2 1-405); conditions: protein: recombinant; tags: N-terminal GST; dsDNA, one strand shown
T8 sequence: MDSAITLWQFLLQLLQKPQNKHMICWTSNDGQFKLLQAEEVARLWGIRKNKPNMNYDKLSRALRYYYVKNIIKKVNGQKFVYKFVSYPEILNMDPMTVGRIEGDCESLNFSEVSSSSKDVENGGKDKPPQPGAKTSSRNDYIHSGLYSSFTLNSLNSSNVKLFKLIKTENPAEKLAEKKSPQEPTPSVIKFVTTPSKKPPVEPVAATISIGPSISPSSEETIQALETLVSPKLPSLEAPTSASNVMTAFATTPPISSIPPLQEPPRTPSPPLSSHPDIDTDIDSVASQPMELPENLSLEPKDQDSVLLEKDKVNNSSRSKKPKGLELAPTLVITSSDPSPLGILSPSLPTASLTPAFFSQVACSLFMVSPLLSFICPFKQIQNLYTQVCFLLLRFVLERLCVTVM
How it was run: as §1

ETV2 = biological target: T9, ETV2 (Homo sapiens, UniProt O00321 1-342); conditions: protein: recombinant; tags: N-terminal GST; dsDNA, one strand shown
T9 sequence: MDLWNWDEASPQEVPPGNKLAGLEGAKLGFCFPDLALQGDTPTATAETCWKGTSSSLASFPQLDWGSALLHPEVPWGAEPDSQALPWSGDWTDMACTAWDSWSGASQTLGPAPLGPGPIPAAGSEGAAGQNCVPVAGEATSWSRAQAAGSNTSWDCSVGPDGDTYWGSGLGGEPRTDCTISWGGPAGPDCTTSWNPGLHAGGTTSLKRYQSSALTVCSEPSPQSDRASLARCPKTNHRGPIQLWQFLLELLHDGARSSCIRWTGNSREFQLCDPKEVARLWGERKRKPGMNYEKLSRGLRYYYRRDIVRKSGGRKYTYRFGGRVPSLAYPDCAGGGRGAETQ
How it was run: as §1

ELF3 = biological target: T10, ELF3 (Homo sapiens, UniProt P78545 1-371); conditions: protein: recombinant; tags: N-terminal GST; dsDNA, one strand shown
T10 sequence: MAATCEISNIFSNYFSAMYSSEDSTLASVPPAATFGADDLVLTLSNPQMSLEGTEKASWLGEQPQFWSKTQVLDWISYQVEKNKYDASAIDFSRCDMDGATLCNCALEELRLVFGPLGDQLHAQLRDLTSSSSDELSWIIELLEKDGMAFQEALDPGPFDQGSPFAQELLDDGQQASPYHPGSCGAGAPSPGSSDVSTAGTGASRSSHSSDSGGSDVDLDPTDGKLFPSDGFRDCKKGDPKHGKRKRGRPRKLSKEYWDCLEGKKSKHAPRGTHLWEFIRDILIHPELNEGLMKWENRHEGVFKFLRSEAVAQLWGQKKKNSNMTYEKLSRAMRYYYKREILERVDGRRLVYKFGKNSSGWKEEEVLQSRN
How it was run: as §1

CRX = CRX (Homo sapiens, UniProt O43186 1-299); conditions: protein: recombinant; tags: N-terminal GST; dsDNA, one strand shown
CRX, sequence (O43186 whole entry): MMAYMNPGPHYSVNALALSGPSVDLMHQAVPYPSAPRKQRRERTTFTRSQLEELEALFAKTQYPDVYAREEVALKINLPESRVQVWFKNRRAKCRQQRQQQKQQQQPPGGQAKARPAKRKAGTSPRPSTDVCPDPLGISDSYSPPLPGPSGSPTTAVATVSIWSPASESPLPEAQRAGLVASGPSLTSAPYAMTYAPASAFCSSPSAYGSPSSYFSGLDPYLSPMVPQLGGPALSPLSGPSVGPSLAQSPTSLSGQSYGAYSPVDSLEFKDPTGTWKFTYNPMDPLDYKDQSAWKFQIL
How it was run: as §1

ETV1 = ETV1 (Homo sapiens, UniProt P50549 1-477); conditions: protein: recombinant; tags: N-terminal GST; dsDNA, one strand shown
ETV1, sequence (P50549 whole entry): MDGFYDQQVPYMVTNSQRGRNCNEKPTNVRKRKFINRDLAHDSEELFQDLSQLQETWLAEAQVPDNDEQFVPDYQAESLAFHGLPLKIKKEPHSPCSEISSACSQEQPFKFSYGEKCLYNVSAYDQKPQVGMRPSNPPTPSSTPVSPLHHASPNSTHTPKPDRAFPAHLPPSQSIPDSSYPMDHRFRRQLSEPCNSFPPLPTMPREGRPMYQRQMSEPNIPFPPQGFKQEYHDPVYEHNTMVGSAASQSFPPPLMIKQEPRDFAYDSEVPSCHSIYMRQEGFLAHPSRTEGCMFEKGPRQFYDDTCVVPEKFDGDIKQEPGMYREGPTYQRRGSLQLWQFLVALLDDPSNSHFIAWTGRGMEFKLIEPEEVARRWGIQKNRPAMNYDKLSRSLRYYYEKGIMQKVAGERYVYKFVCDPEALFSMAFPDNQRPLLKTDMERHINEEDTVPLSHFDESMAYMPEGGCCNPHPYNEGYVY
How it was run: as §1

CTATAG
binding signal (FLI1): 1.09 fold enrichment (6-mer frequency, TF over GST control)
binding signal (ELK1): 1.05 fold enrichment (6-mer frequency, TF over GST control)
binding signal (GABPA): 1.11 fold enrichment (6-mer frequency, TF over GST control)
binding signal (ERG): 1.01 fold enrichment (6-mer frequency, TF over GST control)
binding signal (ELF1): 1.09 fold enrichment (6-mer frequency, TF over GST control)
binding signal (EHF): 1.03 fold enrichment (6-mer frequency, TF over GST control)
binding signal (SPI1): 1.08 fold enrichment (6-mer frequency, TF over GST control)
binding signal (SPIB): 1.07 fold enrichment (6-mer frequency, TF over GST control)
binding signal (ELK3): 1.08 fold enrichment (6-mer frequency, TF over GST control)
binding signal (FEV): 1.04 fold enrichment (6-mer frequency, TF over GST control)
binding signal (ETV5): 1.1 fold enrichment (6-mer frequency, TF over GST control)
binding signal (HSF1): 1.03 fold enrichment (6-mer frequency, TF over GST control)
binding signal (ELF4): 1.02 fold enrichment (6-mer frequency, TF over GST control)
binding signal (ELK4): 1.14 fold enrichment (6-mer frequency, TF over GST control)
binding signal (ETV2): 1.27 fold enrichment (6-mer frequency, TF over GST control)
binding signal (ELF3): 1.04 fold enrichment (6-mer frequency, TF over GST control)
binding signal (CRX): 1.05 fold enrichment (6-mer frequency, TF over GST control)
binding signal (ETV1): 1.01 fold enrichment (6-mer frequency, TF over GST control)
